{"source": "the supplement of paper PMC12350171", "note": "Structures can show the parent of a compound that is named as a salt. A number with no mark means an inactive call.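 Rule for the calls: active = AUC significantly below DMSO controls by Student t-fit with adjusted P under 0.01; inactive = not significantly reduced.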", "data": [{"system": "Yersinia pseudotuberculosis", "assay": "growth AUC normalised to DMSO control (fraction of control); higher = less growth inhibition, active = hit call of the paper", "settings": "20 µM", "how_it_was_run": "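For the AUC endpoint, growth curves were integrated by the trapezoidal rule up to the exponential-to-stationary transition and normalised to DMSO controls on the same plate. The curves came from OD578 readings taken hourly for 24 h, in three biological replicates. Pathogens had been passaged anaerobically twice and inoculated at an OD578 of 0.01 into pre-reduced mGAM plates carrying 20 μM compound and 1% DMSO, sealed with breathable membranes. Medium for Haemophilus parainfluenzae also contained hemin and NAD.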", "values": [{"smiles": "C=CCC1(CC(C)C)C(=O)NC(=O)NC1=O", "note": "[Butalbital]", "growth AUC normalised to DMSO control": 1}, {"smiles": "CC1C=CC=CCCC=CC=CC=CC=CC(OC2OC(C)C(O)C(N)C2O)CC2OC(O)(CC(O)C(O)CCC(O)CC(O)CC(O)CC(=O)OC(C)C(C)C1O)CC(O)C2C(=O)O", "note": "(centres undefined) [Nystatine]", "growth AUC normalised to DMSO control": 0.989}, {"smiles": "O=C(CCCN1CCC2(CC1)C(=O)NCN2c1ccccc1)c1ccc(F)cc1", "note": "[Spiperone]", "growth AUC normalised to DMSO control": 0.985}, {"smiles": "COc1ccc(OC)c(C(O)C(C)N)c1", "note": "(centres undefined) [Methoxamine hydrochloride]", "growth AUC normalised to DMSO control": 0.991}, {"smiles": "CC(C)(C)NCC(O)c1cc(Cl)c(N)c(Cl)c1", "note": "(centres undefined) [Clenbuterol hydrochloride]", "growth AUC normalised to DMSO control": 0.993}, {"smiles": "COc1ccc(CN2CCNCC2)c(OC)c1OC", "note": "[Trimetazidine dihydrochloride]", "growth AUC normalised to DMSO control": 1.01}, {"smiles": "CC[N+]1(C)CCCC(OC(=O)C(O)(c2ccccc2)c2ccccc2)C1", "note": "(centres undefined) [Pipenzolate bromide]", "growth AUC normalised to DMSO control": 1.01}, {"smiles": "NCC(O)c1ccc(O)cc1", "note": "(centres undefined) [Octopamine hydrochloride]", "growth AUC normalised to DMSO control": 1.02}, {"smiles": "CC(=O)NC1CCSC1=O", "note": "(centres undefined) [Citiolone]", "growth AUC normalised to DMSO control": 0.985}, {"smiles": "O=[N+]([O-])O[C@@H]1CO[C@H]2[C@@H]1OC[C@@H]2O", "note": "[Isosorbide mononitrate]", "growth AUC normalised to DMSO control": 1}, {"smiles": "C=C1C[C@@H]2[C@H](CC[C@]3(C)C(=O)CC[C@@H]23)[C@@]2(C)C=CC(=O)C=C12", "note": "[Exemestane]", "growth AUC normalised to DMSO control": 1}, {"smiles": "O=c1c2ccccc2[se]n1-c1ccccc1", "note": "[Ebselen]", "growth AUC normalised to DMSO control": 0.974}, {"smiles": "O=C(CCCN1CCC(n2c(=O)[nH]c3ccccc32)CC1)c1ccc(F)cc1", "note": "[Benperidol]", "growth AUC normalised to DMSO control": 0.975}, {"smiles": "C[N+](C)(C)CCCCCCCCCC[N+](C)(C)C", "note": "[Decamethonium bromide]", "growth AUC normalised to DMSO control": 1}, {"smiles": "CCN[C@@H](C)Cc1cccc(C(F)(F)F)c1", "note": "[Dexfenfluramine hydrochloride]", "growth AUC normalised to DMSO control": 0.995}, {"smiles": "C=C(C)[C@@H]1[C@H]2OC(=O)[C@@H]1[C@]1(O)C[C@H]3O[C@]34C(=O)O[C@H]2[C@]14C", "note": "[Picrotoxinin]", "growth AUC normalised to DMSO control": 0.997}, {"smiles": "CC(C)(C)NCC(O)c1ccccc1Cl", "note": "(centres undefined) [Tulobuterol hydrochloride]", "growth AUC normalised to DMSO control": 0.893}, {"smiles": "Fc1ccc(C(OCCN2CCN(CCCc3ccccc3)CC2)c2ccc(F)cc2)cc1", "growth AUC normalised to DMSO control": 0.995}, {"smiles": "C=C1CC[C@@]2(O)[C@H]3Cc4ccc(O)c5c4[C@@]2(CCN3CC2CC2)[C@H]1O5", "note": "[Nalmefene hydrochloride]", "growth AUC normalised to DMSO control": 1.03}, {"smiles": "C1CCc2nnnn2CC1", "note": "[Pentylenetetrazole]", "growth AUC normalised to DMSO control": 0.976}, {"smiles": "CCOC(=O)c1cncn1[C@H](C)c1ccccc1", "note": "[Etomidate]", "growth AUC normalised to DMSO control": 0.984}, {"smiles": "CC(C)CC(N(C)C)C1(c2ccc(Cl)cc2)CCC1", "note": "(centres undefined) [Sibutramine hydrochloride]", "growth AUC normalised to DMSO control": 1}, {"smiles": "C[N+]12CCC(CC1)C(OC(=O)C(O)(c1ccccc1)c1ccccc1)C2", "note": "(centres undefined) [Clidinium bromide]", "growth AUC normalised to DMSO control": 0.999}, {"smiles": "CN(C)[C@@H]1C(=O)C(C(N)=O)=C(O)[C@@]2(O)C(=O)C3=C(O)c4c(O)ccc(Cl)c4[C@@](C)(O)[C@H]3C[C@@H]12", "note": "[Chlortetracycline hydrochloride]", "growth AUC normalised to DMSO control": "0.0311 (active)"}, {"smiles": "C[N+]1(C)[C@@H]2CC[C@H]1C[C@@H](OC(=O)C(CO)c1ccccc1)C2", "note": "(some centres undefined) [Methylatropine nitrate]", "growth AUC normalised to DMSO control": 1}, {"smiles": "CC(C)N(CCC(C(N)=O)(c1ccccc1)c1ccccn1)C(C)C", "note": "(centres undefined) [Disopyramide]", "growth AUC normalised to DMSO control": 0.996}, {"smiles": "CNC(=O)Oc1ccc2c(c1)[C@]1(C)CCN(C)[C@@H]1N2C", "note": "[Eserine hemisulfate salt]", "growth AUC normalised to DMSO control": 0.97}, {"smiles": "CN1[C@@H]2CC[C@H]1C[C@@H](OC(=O)C(CO)c1ccccc1)C2", "note": "(some centres undefined) [Atropine sulfate monohydrate]", "growth AUC normalised to DMSO control": 1}, {"smiles": "COc1ccc(C(CN(C)C)C2(O)CCCCC2)cc1", "note": "(centres undefined) [Venlafaxine]", "growth AUC normalised to DMSO control": 1.08}, {"smiles": "NCCc1c[nH]c2ccc(O)cc12", "note": "[Serotonin hydrochloride]", "growth AUC normalised to DMSO control": 0.981}, {"smiles": "CC(CCc1ccccc1)NC(C)C(O)c1ccc(O)cc1", "note": "(centres undefined) [Nylidrin]", "growth AUC normalised to DMSO control": 0.993}, {"smiles": "C[N+]1(C)CCOC(O)(c2ccc(-c3ccc(C4(O)C[N+](C)(C)CCO4)cc3)cc2)C1", "note": "(centres undefined) [Hemicholinium bromide]", "growth AUC normalised to DMSO control": 1.03}, {"smiles": "CC(=O)O[C@H]1C[C@@H]2CC[C@@H]3[C@H](CC[C@@]4(C)[C@H]3C[C@H]([N+]3(C)CCCCC3)[C@@H]4OC(C)=O)[C@@]2(C)C[C@@H]1[N+]1(C)CCCCC1", "note": "[Pancuronium bromide]", "growth AUC normalised to DMSO control": 1}, {"smiles": "O=C1CC[C@@]2(O)[C@H]3Cc4ccc(O)c5c4[C@@]2(CCN3CC2CC2)[C@H]1O5", "note": "[Naltrexone hydrochloride dihydrate]", "growth AUC normalised to DMSO control": 1.01}, {"smiles": "CC(Cc1ccccc1)NCCC(c1ccccc1)c1ccccc1", "note": "(centres undefined) [Prenylamine lactate]", "growth AUC normalised to DMSO control": 1.02}, {"smiles": "CCC1(CC)C(=O)C=CNC1=O", "note": "[Pyrithyldione]", "growth AUC normalised to DMSO control": 1}, {"smiles": "COc1cc2c(c(OC)c1OC)-c1ccc(OC)c(=O)cc1[C@@H](NC(C)=O)CC2", "note": "[Colchicine]", "growth AUC normalised to DMSO control": 0.977}, {"smiles": "COc1cc([C@@H]2c3cc4c(cc3[C@H](O)[C@H]3COC(=O)[C@H]23)OCO4)cc(OC)c1OC", "note": "[Podophyllotoxin]", "growth AUC normalised to DMSO control": 1.01}, {"smiles": "Oc1ccc2c3c1O[C@H]1[C@@H](O)CC[C@@]4(O)[C@@H](C2)N(CC2CCC2)CC[C@]314", "note": "[Nalbuphine hydrochloride]", "growth AUC normalised to DMSO control": 0.905}]}]}
